Reference: PubChem BioAssay (NCATS)
Inconclusive results are not listed. Calls of active or inactive are those of the source. Calls follow the shape of the full dose curve.

test: Cell Viability - BJ (AID 421); conditions: BJ fibroblast viability, qHTS;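 also: cells exposed to compound for 40 hours at 37 °C before readout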
Description: NIH Chemical Genomics Center [NCGC]
NIH Molecular Libraries Screening Centers Network [MLSCN]
National Institutes of Environmental Health Sciences [NIEHS]
National Toxicology Program [NTP]
We have developed a 1536-well cell-based assay for quantitative high throughput screening (qHTS) against a number of cell lines to determine in vitro cytotoxicity of small molecules. This particular assay uses the BJ cell line from ATCC which is derived from normal human foreskin fibroblasts.
NCGC Assay Protocol Summary:
The CellTiter-Glo luminescent cell viability assay (Promega) is a homogeneous method to measure the number of viable cells in culture. The end point readout of this assay is based on quantitation of intracellular ATP, an indicator of metabolic activity, using the luciferase reaction. Luciferase catalyzes the oxidation of beetle Luciferin to oxyluciferin and light in the presence of ATP. The luminescent signal is proportional to amount of ATP present.
Using the CellTiter-Glo luminescent cell viability assay, the amount of cellular ATP was measured in the BJ cell line with complete culture medium following compound treatment for 40 hours. The assay was performed in opaque white Kalypsys 1536-well plates. In the screen, tamoxifen and doxorubicin were used as positive controls. Library compounds were measured for their ability to cause acute toxicity in the cell line, as reflected by a decrease in intracellular ATP levels, in a concentration-dependent manner. Data were normalized to the controls for basal activity (DMSO only) and 100% inhibition (100 uM tamoxifen). AC50 values were determined from concentration-response data modeled with the standard Hill equation.
qHTS protocol fo CellTiter Glo BJ cellular assay
[Step] [Parameter] [Value] [Description]
1. Reagent; 5 uL; 1500 BJ cells/well
2. Time; 5 hr; 37 °C incubation
4. Controls; 23 nL; Tamoxifen 0.34 uM to 100 uM & Doxorubicin 0.02 nM to 100 uM
5. Time; 40 hr; 37 °C incubation
6. Reagent; 5 uL; CellTiter Glo reagent
7. Time; 20 min; Room Temperature
8. Detection; Luminescence; Viewlux plate reader
Keywords: cell viability, cytotoxicity, BJ cell line, luminescence, NTPHTS, NTPHTS_NCGC, NIEHS, EPA, DSSTox, MLSMR, MLSCN, NIH Roadmap, qHTS, NCGC
Potency is read from the fitted curve at half-maximal effect.

Row | Structure (SMILES) | Potency
1 | c1ccc2c(c1)-c1cccc3cccc-2c13 | > 92 µM (inactive)
2 | CC(=O)/C=C/c1ccccc1 | > 92 µM (inactive)
3 | c1ccc(Nc2ccc3ccccc3c2)cc1 | > 92 µM (inactive)
4 | CC(C)COC(=O)c1ccccc1C(=O)OCC(C)C | > 92 µM (inactive)
5 | Oc1ccccc1Cl | > 92 µM (inactive)
6 | O=Cc1ccccc1 | > 92 µM (inactive)
7 | Cc1ccccc1O | > 92 µM (inactive)
8 | CCOC(=O)c1ccccc1N | > 92 µM (inactive)
9 | COC(=O)c1ccccc1C(=O)OC | > 92 µM (inactive)
10 | COC1=CC(=O)OC(CCc2ccc3c(c2)OCO3)C1 (stereo not drawn) | > 92 µM (inactive)
11 | CC(C)(c1ccc(OCC2CO2)cc1)c1ccc(OCC2CO2)cc1 (stereo not drawn) | > 92 µM (inactive)
12 | Oc1c(Cl)c(Cl)c(Cl)c(Cl)c1Cl | > 92 µM (inactive)
13 | CCOc1cc(C=O)ccc1O | > 92 µM (inactive)
